# Data taken from PubChem BioAssay.
# Calls of active or inactive are those of the source. Unless noted, how the calls were made is not given here.
# Tests used:
# [1] = system: Wnt5a (protein binding on small-molecule microarray); assay: small molecules binding Wnt5a protein – biophysical, small-molecule microarray, 635/667 nm fluorescence, primary screen (AID 1142); conditions: 635 nm fluorescence, higher = more signal;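 further: fluorescence read at 667 nm with signal to noise per printed feature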
# [2] = ATP-based viability of Huh7 replicon cells – cell-based, CellTiter-Glo luminescence, basal, 48 h, cytotoxicity control for HCV replication inhibitor project, primary screen (AID 1143); conditions: higher = more signal, called active from +8 up or from −8 down;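 further: Huh7 hepatoma cells carrying a hepatitis C replication reporter with no stimulus; test concentration not given here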
# [3] = Pseudomonas biofilm growth suppression – PAO1 strain, BacTiter-Glo luminescence, LB-PBS, primary screen (AID 1144); conditions: P. aeruginosa PAO1 biofilm, 12 h, higher = more signal
# [4] = basal CRE-LacZ reporter activity in PC12 – cell-based, unstimulated, primary screen (AID 1145); conditions: no forskolin, luminescence, 4.5 h, higher = more signal, called active from +8 up or from −8 down
# [5] = forskolin-driven CRE-LacZ activity in PC12 – cell-based, CRE-LacZ reporter, forskolin-stimulated, primary screen (AID 1146); conditions: luminescence, 4.5 h, higher = more signal, called active from +8 up or from −8 down;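 further: PC12 cells with 6xCRE LacZ reporter stimulated by forskolin 10 µM; beta-galactosidase reporter signal reflecting CREB driven transcription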
# [6] = molecular target: Streptavidin (Streptomyces avidinii) (UniProt P22629); assay: compounds binding control protein streptavidin – biophysical, small-molecule microarray, 635/667 nm fluorescence, artefact control for SMM compound annotation, primary screen (AID 1147); conditions: higher = more signal;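 further: signal reflects streptavidin binding to arrayed compounds as a control protein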
# Sequence of Streptavidin (Streptomyces avidinii) (P22629 whole entry, looked up): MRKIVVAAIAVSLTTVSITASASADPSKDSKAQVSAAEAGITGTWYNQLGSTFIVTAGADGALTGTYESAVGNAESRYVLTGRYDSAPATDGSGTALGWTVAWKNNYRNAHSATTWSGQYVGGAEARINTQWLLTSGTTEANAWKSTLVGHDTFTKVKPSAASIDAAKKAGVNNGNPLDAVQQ
# [7] = probe aInhba binding on compound microarray – biochemical, small-molecule microarray, 635/667 nm fluorescence, primary screen (AID 1148); conditions: higher = more signal;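 further: score merges 667nm spot fluorescence with signal-to-noise for antibody binding to printed compounds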
# [8] = molecular target: Torsin-1A (Homo sapiens) (UniProt O14656); assay: TOR1A wild-type binding on microarray – cell lysate, small-molecule microarray, lysate, 635/667 nm, primary screen (AID 1149); conditions: COS7 hTOR1A-WT lysate, 635 nm fluorescence, higher = more signal
# Sequence of Torsin-1A (Homo sapiens) (O14656 whole entry, looked up): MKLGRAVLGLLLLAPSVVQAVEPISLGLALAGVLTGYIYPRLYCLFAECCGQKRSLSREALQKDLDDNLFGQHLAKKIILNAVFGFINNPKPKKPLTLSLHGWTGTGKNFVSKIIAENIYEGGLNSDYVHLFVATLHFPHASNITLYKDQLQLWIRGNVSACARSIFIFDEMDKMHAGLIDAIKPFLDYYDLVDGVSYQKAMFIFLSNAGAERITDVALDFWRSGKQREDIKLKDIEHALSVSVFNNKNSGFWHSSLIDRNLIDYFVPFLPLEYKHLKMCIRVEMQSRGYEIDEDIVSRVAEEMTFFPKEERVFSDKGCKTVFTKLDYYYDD
# [9] = molecular target: Torsin-1A (Homo sapiens) (UniProt O14656); assay: torsin A mutant lysate binding on microarrays – cell lysate, small-molecule microarray, COS7 lysate, 635/667 nm fluorescence, primary screen (AID 1150); conditions: COS7 hTOR1A mutant lysate, 635 nm fluorescence, higher = more signal;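 further: score pools 667 nm emission and signal to noise measuring lysate protein binding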
# [10] = system: Sonic hedgehog protein (Shh); assay: Sonic hedgehog microarray binding compounds – biochemical, small-molecule microarray, 635/667 nm fluorescence, primary screen (AID 1151); conditions: 635 nm fluorescence, higher = more signal;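 further: Shh protein binding to compounds spotted on small-molecule microarray slides; score combines spot fluorescence intensity with signal-to-noise across triplicate slides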
# [11] = optical density shifts of acrAB sulA E. coli – strain DRC41, OD650, 48 h, E. coli filamentation inducer project, primary screen (AID 1152); conditions: higher = more signal, called active from +8 up or from −8 down;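 further: E. coli MC1000 strain DRC41 lacking acrAB efflux pump and sulA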
# [12] = probe aLefty1 binding on compound microarray – biochemical, small-molecule microarray, 635/667 nm fluorescence, primary screen (AID 1153); conditions: higher = more signal;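 further: score merges spot fluorescence with signal-to-noise ratio from the scanned slide images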
# [13] = plasmodial surface anion channel blockers, osmotic lysis – cell-based, P. falciparum Indochina, OD700, 1 h, primary screen (AID 1154); conditions: P. falciparum Indochina infected RBC osmotic lysis, higher = more signal, called active from +8 up or from −8 down
# [14] = plasmodial surface anion channel blockers, osmotic lysis – cell-based, P. falciparum Indochina, OD700, 2 h, primary screen (AID 1155);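 further: lysis reports solute entry through the parasite surface anion channel PSAC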; conditions: P. falciparum Indochina infected erythrocytes, higher = more signal, called active from +8 up or from −8 down
# [15] = changes in parasitized red cell lysis, either direction – P. falciparum Indochina, OD700, 3 h, PSAC antagonist project, primary screen (AID 1156); conditions: P. falciparum-infected erythrocytes, osmotic lysis, higher = more signal, called active from +8 up or from −8 down
# [16] = plasmodial surface anion channel blockers, osmotic lysis – cell-based, P. falciparum Indochina, OD700, 18 h, primary screen (AID 1157); conditions: P. falciparum Indochina infected erythrocytes, osmotic lysis OD700, 18 h; higher = more signal, called active from +8 up or from −8 down
# [17] = S6 kinase pathway phospho-S6 level changes – cell-based, A549, cytoblot, luminescence, serum-stimulated, primary screen (AID 1158); conditions: 5 h, higher = more signal;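 further: serum-stimulated A549 lung adenocarcinoma cells; signal is phosphorylated S6 detected by cytoblot immunostaining with HRP secondary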
# [18] = molecular target: NADPH oxidase 2 (Homo sapiens) (UniProt P04839); assay: compounds shifting NOX2 Amplex Red fluorescence – cell-based, HEK293-NOX2, PMA-stimulated, NOX inhibitor project, primary screen (AID 1159); conditions: 45 min, higher = more signal, called active from +8 up or from −8 down; further: test concentration not given here
# Sequence of NADPH oxidase 2 (Homo sapiens) (P04839 whole entry, looked up): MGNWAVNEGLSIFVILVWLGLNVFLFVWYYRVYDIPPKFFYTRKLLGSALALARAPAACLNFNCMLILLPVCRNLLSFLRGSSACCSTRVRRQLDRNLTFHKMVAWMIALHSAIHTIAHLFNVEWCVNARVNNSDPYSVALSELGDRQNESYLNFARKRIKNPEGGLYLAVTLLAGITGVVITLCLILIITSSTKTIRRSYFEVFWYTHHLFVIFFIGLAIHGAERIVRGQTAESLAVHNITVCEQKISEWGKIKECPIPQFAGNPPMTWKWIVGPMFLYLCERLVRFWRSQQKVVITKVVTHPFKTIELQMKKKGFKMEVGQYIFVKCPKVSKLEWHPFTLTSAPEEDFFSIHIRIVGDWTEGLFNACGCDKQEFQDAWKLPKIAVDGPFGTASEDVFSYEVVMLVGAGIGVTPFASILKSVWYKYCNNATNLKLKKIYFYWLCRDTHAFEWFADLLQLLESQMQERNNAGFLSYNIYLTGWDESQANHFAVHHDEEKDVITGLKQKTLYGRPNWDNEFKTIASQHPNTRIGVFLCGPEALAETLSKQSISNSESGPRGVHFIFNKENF
# [19] = molecular target: NADPH oxidase 4 (Homo sapiens) (UniProt Q9NPH5); assay: compounds shifting NOX4 Amplex Red fluorescence – cell-based, HEK293-NOX4, tetracycline-induced, NOX inhibitor project, primary screen (AID 1160); conditions: HEK293-NOX4, Amplex Red H2O2 fluorescence, 45 min; higher = more signal, called active from +8 up or from −8 down
# Sequence of NADPH oxidase 4 (Homo sapiens) (Q9NPH5 whole entry, looked up): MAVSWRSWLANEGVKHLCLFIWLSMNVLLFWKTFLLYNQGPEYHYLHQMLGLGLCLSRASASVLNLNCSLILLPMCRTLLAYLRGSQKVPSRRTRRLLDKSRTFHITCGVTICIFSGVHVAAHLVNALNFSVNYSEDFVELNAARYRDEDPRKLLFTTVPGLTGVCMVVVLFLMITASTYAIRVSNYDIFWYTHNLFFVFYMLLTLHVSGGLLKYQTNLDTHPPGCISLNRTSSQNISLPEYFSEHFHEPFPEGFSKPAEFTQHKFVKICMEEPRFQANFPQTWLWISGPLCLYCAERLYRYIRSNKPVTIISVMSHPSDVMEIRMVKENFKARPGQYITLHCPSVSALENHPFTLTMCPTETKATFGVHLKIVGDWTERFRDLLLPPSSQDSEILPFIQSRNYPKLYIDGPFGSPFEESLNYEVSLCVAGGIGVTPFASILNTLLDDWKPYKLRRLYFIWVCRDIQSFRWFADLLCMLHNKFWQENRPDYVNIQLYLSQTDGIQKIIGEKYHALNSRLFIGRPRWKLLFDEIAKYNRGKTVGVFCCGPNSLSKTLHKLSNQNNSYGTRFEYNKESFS
# [20] = molecular target: NADPH oxidase 5 (Homo sapiens) (UniProt Q96PH1); assay: compounds shifting NOX5 Amplex Red fluorescence – cell-based, HEK293-NOX5, NOX inhibitor project, primary screen (AID 1161); conditions: HEK293-NOX5, ionomycin, 45 min, higher = more signal
# Sequence of NADPH oxidase 5 (Homo sapiens) (Q96PH1 whole entry, looked up): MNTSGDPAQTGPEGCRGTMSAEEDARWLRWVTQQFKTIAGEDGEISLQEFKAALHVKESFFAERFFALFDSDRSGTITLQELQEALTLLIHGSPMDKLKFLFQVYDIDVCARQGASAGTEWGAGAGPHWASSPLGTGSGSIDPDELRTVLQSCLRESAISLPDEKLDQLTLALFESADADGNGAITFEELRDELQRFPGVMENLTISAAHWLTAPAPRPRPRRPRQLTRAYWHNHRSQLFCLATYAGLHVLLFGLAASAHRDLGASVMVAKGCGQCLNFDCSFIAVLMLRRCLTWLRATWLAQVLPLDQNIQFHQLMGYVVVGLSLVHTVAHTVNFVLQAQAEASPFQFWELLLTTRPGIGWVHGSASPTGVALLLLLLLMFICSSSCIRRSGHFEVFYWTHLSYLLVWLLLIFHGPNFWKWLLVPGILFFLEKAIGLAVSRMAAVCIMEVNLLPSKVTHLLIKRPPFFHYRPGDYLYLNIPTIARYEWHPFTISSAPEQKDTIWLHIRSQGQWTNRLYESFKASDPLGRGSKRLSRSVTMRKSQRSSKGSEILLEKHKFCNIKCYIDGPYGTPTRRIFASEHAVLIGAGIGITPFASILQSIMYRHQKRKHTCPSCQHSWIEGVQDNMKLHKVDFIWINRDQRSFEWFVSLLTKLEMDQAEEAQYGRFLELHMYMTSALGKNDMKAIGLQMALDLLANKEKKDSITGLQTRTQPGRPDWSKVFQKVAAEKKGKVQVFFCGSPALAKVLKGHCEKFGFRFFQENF
Structure (SMILES),composite z-score [1],z-score [2],z-score [3],z-score [4],z-score [5],composite z-score [6],composite z-score [7],composite z-score [8],composite z-score [9],composite z-score [10],z-score [11],composite z-score [12],z-score [13],z-score [14],z-score [15],z-score [16],z-score [17],z-score [18],z-score [19],z-score [20]
CCCCC(O)C1C=CC2C(=O)N(C)C(=O)C2N1N1CCCCC1 (stereo not given),0.0755,1.09 (inactive),0.382 (inactive),0.0535 (inactive),0.47 (inactive),0.0223,0.196,0.0748,0.845,0.0629,-1.43 (inactive),0.384,0.537 (inactive),0.917 (inactive),0.155 (inactive),1.47 (inactive),-0.751,-0.353 (inactive),0.133 (inactive),-1.03
O=C1NC(=O)C2C1C=CC(C(O)c1ccc(I)cc1)N2Nc1ccc(Cl)cc1Cl (stereo not given),0.372,-1.58 (inactive),-1.74 (inactive),1.77 (inactive),-0.299 (inactive),1.34,0.337,0.0137,0.303,-0.366,-0.971 (inactive),0.618,5.17 (inactive),0.872 (inactive),-1.72 (inactive),-1.16 (inactive),1.22,-0.204 (inactive),-4.36 (inactive),-0.634
COCCOC(=O)N1C(=O)[C@@]2(c3ccccc31)[C@H](C(=O)N1CCc3cc(OC)c(OC)cc3C1)[C@H]1C(=O)O[C@H](c3ccccc3)[C@H](c3ccccc3)N1[C@@H]2c1ccc(O)cc1,0.622,-3.5 (inactive),-0.726 (inactive),-0.0515 (inactive),2.99 (inactive),1.39,-0.0889,1.06,1.31,1.96,3.04 (inactive),-0.0186,0.927 (inactive),-0.751 (inactive),-0.965 (inactive),-1.93 (inactive),2.38,0.571 (inactive),0.549 (inactive),1.2
COC(=O)[C@@]1(Cc2ccccc2)[C@H]2c3cc(C(=O)N(C)C)n(Cc4ccc(OC)c(OC)c4)c3C[C@H]2CN1C(=O)c1ccccc1,1.15,-2.81 (inactive),0.655 (inactive),0.394 (inactive),0.786 (inactive),1.43,0.498,0.406,1.16,-0.735,-1.95 (inactive),0.211,3.81 (inactive),1.2 (inactive),0.688 (inactive),1.11 (inactive),-0.399,-0.415 (inactive),-0.865 (inactive),-0.0397
